AmpC inh no detg = AmpC beta-lactamase inhibition without detergent; AmpC nitrocefin hydrolysis, absorbance 480 nm, 0.0001% Triton; Potency, µM (top dose mostly 57.1 µM), for inactives: at the top dose activity change, negative = inhibition, usual class: inhibitors; hit rate 0.52% among 330,000; AID 485341;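 further: plate controls were no compound for no effect and no enzyme for full effect; nearly all actives have a fitted effect of over 20% in size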
Target sequence (P00811 whole entry, looked up): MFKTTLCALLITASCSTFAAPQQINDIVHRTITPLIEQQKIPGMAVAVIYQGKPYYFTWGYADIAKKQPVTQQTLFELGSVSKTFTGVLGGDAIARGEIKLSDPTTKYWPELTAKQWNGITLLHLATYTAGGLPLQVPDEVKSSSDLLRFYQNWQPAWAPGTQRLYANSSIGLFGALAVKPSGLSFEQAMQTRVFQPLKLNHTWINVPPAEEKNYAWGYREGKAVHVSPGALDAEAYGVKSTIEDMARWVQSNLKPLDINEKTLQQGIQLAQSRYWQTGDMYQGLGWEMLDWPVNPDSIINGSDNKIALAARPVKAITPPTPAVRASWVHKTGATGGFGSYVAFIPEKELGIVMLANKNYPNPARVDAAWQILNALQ
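AmpC (5.3 nM in the dispensed reagent) in 20 mM phosphate pH 7.0 with 0.01% (detergent screen) or 0.0001% Triton X-100 was preincubated with compounds for 15 min at room temperature. Nitrocefin was then added from an 800 uM solution, and hydrolysis was followed at 480 nm.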
AmpC inh detg = blocks E. coli AmpC beta-lactamase in detergent assay; Potency, µM (top dose mostly 114 µM), for the others: at the highest dose activity change, negative = inhibition, most hits filed as inhibitors; hit rate 0.041% among 370,000; AmpC hydrolysis of nitrocefin, absorbance 480 nm, 0.01% Triton; P00811;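 further: 0% = no-compound wells and -100% = no-enzyme wells; nearly all actives have a fitted effect of over 25% in size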
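AmpC (5.3 nM in the dispensed reagent) in 20 mM phosphate pH 7.0 with 0.01% (detergent screen) or 0.0001% Triton X-100 was preincubated with compounds for 15 min at room temperature. Nitrocefin was then added from an 800 uM solution, and hydrolysis was followed at 480 nm.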
Pf growth 96h = P. falciparum growth inhibition at 96 hours; hit rate 6.9% among 320,000; P. falciparum luciferase reporter growth, 96 h; AID 504834; Potency, µM (series often up to 28.7 µM), for inactives: at the highest dose activity change, negative = inhibition, most hits filed as inhibitors; further: on the % scale 0 is the no-effect control and ±100 the full control effect
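Parasite growth measured via integrated firefly luciferase reporter in P. falciparum. Infected erythrocytes at 2% hematocrit, 0.05% parasitemia final were treated 96 hours at 37 C under 5% CO2, and luminescence was read.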
Sm TGR inh = S. mansoni TGR enzyme inhibition; purified TGR, DTNB reduction, TNB absorbance 405 nm; Potency, µM (doses to about 114 µM), for inactives: at the top dose activity change, negative = inhibition, actives largely listed as inhibitors; hit rate 3% among 360,000; further: on the % scale 0 is the no-effect control and ±100 the full control effect; nearly all actives have a fitted effect of over 60% in size
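Kinetic colorimetric format: TGR-catalysed, NADPH-driven DTNB reduction monitored via TNB absorbance. Enzyme dispensed at 20 nM; compound exposure 15 min at room temperature before reaction start.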
SARS PLpro yeast = SARS-CoV PLP inhibition in yeast; S. cerevisiae expressing SARS-CoV PLpro, growth rescue; Potency, µM (top dose mostly 32.9 µM), for the others: at the top dose activity, positive = growth rescue, hits mostly activators; hit rate 0.19% among 330,000; AID 485353; calls by dose curve; further: 0% is about no effect; nearly all actives have a fitted effect of over 55% in size
Pf growth 48h = P. falciparum growth inhibition at 48 hours (one generation); Potency, µM (series often up to 28.7 µM), without a hit: at the top dose activity change, negative = inhibition, usual class: inhibitors; P. falciparum luciferase growth in erythrocytes, 48 h; hit rate 5.9% among 310,000; further: on the % scale 0 is the no-effect control and ±100 the full control effect
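Here the parasites carry a stable luciferase gene and grow inside erythrocytes in Albumax-based RPMI medium with compound for one erythrocytic cycle. Activity is scored as loss of luminescent signal.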
Active calls of the source: *; u = inconclusive; x = not tested or not shown; [ ] = another dose, or the depositor's remark. Hits are enriched below; roughly 12% of the tested compounds scored in any of these assays. Unless noted, the call rests on the fitted dose curve; in most records, active means well fitted curve in the direction sought with a large enough effect; inconclusive means small, poorly fitted or top-dose-only effect, or another doubt; inactive means no such curve, though single readings can be large; an effect the other way counts as inactive or inconclusive. Potency means the concentration at half of the fitted maximal effect.

SMILES | AmpC inh no detg | AmpC inh detg | Pf growth 96h | Sm TGR inh | SARS PLpro yeast | Pf growth 48h
CC1(C(=O)N/N=C/c2ccccc2)CC1(Cl)Cl (stereo not given) | -17% | 1% | 3.3µM* | -5% | -1% | 0%
CCCCNC(=S)Nc1ccc(Cl)cc1 | -6% | -8% | 30% | -17% | u | 22%
O=C(c1ccccc1)N1N=C(c2ccccc2)CC1c1ccc2nccnc2c1 (stereo not given) | 103% | -6% | u | -1% | -30% | 9.3µM*
COc1ccccc1CNC(=O)COC(=O)c1cc(-c2ccco2)nc2ccccc12 | -43% | -3% | x | 10µM* | 0% | 16%
COc1cc(NC(=S)NCc2cccnc2)c(OC)cc1Cl | -32% | -14% | 12µM* | u | 0% | 5%
COCCC(C(=O)Oc1c(C(C)(C)C)cc(C)cc1C(C)(C)C)c1ccccc1 (stereo not given) | -9% | 7% | 5.2µM* | -26% | -5% | 8.3µM*
O=C(Nc1ccc(N2CCOCC2)cc1)c1cccc(S(=O)(=O)N2CCC(Cc3ccccc3)CC2)c1 | -6% | u | u | -13% | 12% | x
CC(/C=C1\SC(=S)N(CC(=O)O)C1=O)=C\c1ccccc1 | -41% | -5% | -14% | -15% | 1% | 8%
Fc1ccc(CNc2nc3ccc(Cl)cc3n3nnnc23)cc1 | x | 6% | x | -8% | x | x
CCCc1cc(C(=O)NC2CCCN(Cc3ccccc3F)C2)no1 (stereo not given) | 2% | 0% | 10µM* | -4% | -1% | -15%
COc1ccccc1CNC(=O)c1ccc(Cn2c(SCc3ccccc3)nc3cccnc32)cc1 | x | -5% | x | 2% | x | x
CN(C(=O)CSc1nc2ccc(NC(=O)c3ccco3)cc2s1)c1ccccc1 | x | 1% | x | u | x | x
CC(=O)NCCc1ccc(C(=O)CSc2nnc(C3CC3)n2C2CC2)cc1 | 16% | 11% | 10% | u | -4% | 34%
CCC1=C(OC(=O)N(CC)CC)N2C(=O)OC(=NCCOC)[C@]2(Cc2ccccc2)[C@H]2C1=CC[C@H]1C(=O)NC(=O)[C@H]12 | 191% | -10% | u | 10% | 0% | 9.3µM*
COc1ccc(Cl)cc1S(=O)(=O)N1CCCC(C(=O)NCc2ccccc2)C1 (stereo not given) | 47% | 0% | -12% | 0% | 0% | -16%
Cc1cccc(NC(=O)C(=O)NCCc2csc(-c3ccc(C(F)(F)F)cc3)n2)c1C | x | 2% | x | u | x | x
CSc1ccccc1C(=O)NC1CCCN(Cc2ccccc2F)C1 (stereo not given) | -15% | 0% | -8% | 1% | u | -12%
CCC(C)n1c(=O)c(C(=O)Nc2ccccc2S(N)(=O)=O)c(O)c2ccccc21 (stereo not given) | -54% | -11% | 9.3µM* | -9% | 2% | 2%
COCCn1c(=O)[nH]c(=O)c2c1nc(-c1ccc(-c3ccc(Cl)cc3[N+](=O)[O-])o1)n2Cc1ccccc1 | 7.9µM* | -1% | 4.1µM* | 50µM* | 2% | 4.7µM*
CCSc1nnc(NC(=O)C2Cc3ccccc3CN2C(=O)c2ccco2)s1 (stereo not given) | -18% | u | 23% | 32µM* | 6% | -28%
CC1CCCC(C)N1C(=O)CSc1nnc(C2CCCCC2)o1 (stereo not given) | 50% | -9% | x | -5% | 0% | 18%
Cc1ccc(-c2nn3c(C)nnc3c3ccccc23)cc1S(=O)(=O)N1CCN(CCO)CC1 | 120% | -11% | u | 1% | -1% | u
O=C(OCc1ccc(Br)cc1)c1cccnc1 | -5% | -12% | 17% | -17% | -10% | 4%
CSc1ccc(CN(C)C(=O)CN2C(=O)NC3(CCCC3)C2=O)cc1 | -1% | 0% | 25% | -3% | -4% | -20%
COC(=O)c1ccccc1NC(=O)Cc1nc(-c2ccc(OC)cc2)no1 | x | 2% | x | -5% | x | x
SMILES | AmpC inh no detg | AmpC inh detg | Pf growth 96h | Sm TGR inh | SARS PLpro yeast | Pf growth 48h
O=C1NC(=O)C(=Cc2ccccc2OCCOc2ccc([N+](=O)[O-])cc2)C(=O)N1 | -40% | 3% | 50% | u | -12% | 12%
CC1=C([N+](=O)[O-])C(c2ccccc2)C2=C(N1)c1ccccc1C2=O (stereo not given) | -42% | 4% | 2.9µM* | 14µM* | -25% | x
Cc1cc(N)n(Cc2cccs2)n1 | -2% | -12% | 17% | 0% | 0% | 0%
COc1cc(OC)c(NC(=O)C(=O)CC(=O)c2ccc(C)cc2C)cc1Cl | -48% | 7% | 3.3µM* | -6% | 8% | u
CC(=O)c1nc2ccccc2n1S(=O)(=O)c1ccc(Cl)cc1 | -3% | -3% | 12µM* | 0% | 1% | 6%
O=C(NCCc1ccccc1Cl)c1ccc2c(c1)nc1n2CCOC1 | x | 20% | x | 24% | x | x
CN1C(=O)/C(=C\N2CCc3ccccc32)C(=O)NC1=S | -29% | u | 9.3µM* | u | -4% | 24%
C/C(CCN1CCc2nc(-c3ccccc3)c(-c3ccccc3)cc2C1)=N\O[C@H](C)c1cn([C@H](CO)Cc2ccccc2)nn1 | 212% | 1% | 13µM* | u | 7% | 9.3µM*
Cc1ccc(NC(=O)CCS(=O)(=O)c2cc3[nH]c(=O)c(=O)[nH]c3cc2C)cc1 | -17% | -4% | 4.1µM* | -24% | 0% | 6%
O=C(NCCCC(NC(=O)OCc1ccccc1)C(=O)O)OCc1ccccc1 (stereo not given) | -11% | 0% | 6.6µM* | -15% | 15% | 4%
CCOc1ccc(N(C(=O)Nc2ccccc2)C2=NCCC2)cc1 | 3% | -15% | 2% | 1% | -7% | x
CC(C)C(NC(=O)c1c(F)cccc1F)C(=O)N1CCN(S(=O)(=O)c2ccc(F)cc2)CC1 (stereo not given) | 0% | -3% | u | 5% | -9% | u
CCCSc1nnc2c(n1)OC(c1cccs1)Nc1ccc(Br)cc1-2 (stereo not given) | x | 4% | x | -12% | x | x
CC(=O)C1=C(C)NC(SCC(=O)c2ccc(F)cc2)=C(C#N)C1c1ccco1 (stereo not given) | -20% | -12% | u | -8%[11.4 µM] | -4% | x
CC1=C(C(=O)NC(C)c2ccc3c(c2)OCCO3)C2(CCC(C)CC2)OC1=O (stereo not given) | -5% | 2% | 10µM* | -3% | 2% | u
CCSc1ccc([C@@H]2[C@@H]3C(=O)N(C)C(=O)[C@@H]3[C@]3(C(=O)OC)CCCCN23)cc1 | 109% | -3% | u | u | 8% | 8.3µM*
CO/N=C(/C(=O)N[C@@H]1C(=O)N2C(C(=O)O)=C(C[n+]3ccc(N)n3CCO)CS[C@H]12)c1csc(N)n1 | x | x | 11µM* | x | x | -6%
